Reference: PubChem BioAssay (NCATS)
Records with an inconclusive call do not appear. Activity calls are given as the source filed them. Unless noted, the call rests on the fitted dose curve; in most records, active means well fitted curve in the direction sought with a large enough effect; inconclusive means small, poorly fitted or top-dose-only effect, or another doubt; inactive means no such curve, though single readings can be large; an effect the other way counts as inactive or inconclusive.

Legend:
[1] = target: Lysosomal acid glucosylceramidase (Homo sapiens) (UniProt P04062); assay: Glucocerebrosidase-p2 (AID 348; in the data active means potency below about 10 µM; further: potency means the concentration at half of the fitted maximal effect); settings: purified GBA, blue fluorogenic substrate, 40 min
How it was run: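 Normal human glucocerebrosidase (0.2 nM) with blue fluorogenic substrate (80 uM final) in citrate/phosphate pH 5.9 with 10mM sodium taurocholate, 0.01% tween-20; 40 min RT, NaOH/glycine stop; fluorescence Ex 365/Em 440; AC50 from a titration from 0.6 nM upwards.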

[2] = target: Cytochrome P450 1A2 (Homo sapiens) (UniProt P05177); assay: p450-cyp1a2 (AID 410; calls by dose curve; further: potency means the concentration at half of the fitted maximal effect); settings: recombinant CYP1A2, luciferin-ME demethylation, luminescence; series mostly up to 57 µM
How it was run: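 20nM CYP1A2, 100uM Luciferin-ME (=Km), 100mM KPO4; cpd 10 min RT; +NADPH regen, 60 min RT; stop/detect 20 min; luminescence. Normalized to furafylline 57 uM = full inhibition.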

[3] = NFAT Signaling Pathway (AID 444; active means well fitted curve in either direction with a large enough effect, not every such curve was filed as active;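 further: carbachol stimulus at about its EC50 of 1 µM final; on the % scale 0 is the no-effect control and ±100 the full control effect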); settings: Jurkat NFAT-bla M1, carbachol, beta-lactamase ratio, 5 h; at 7.69 µM (top of the series) unless noted
How it was run: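 Jurkat cells with NFAT-driven β-lactamase reporter and co-expressed M1 receptor, stimulated with carbachol (final 1 uM, ~EC50), compound titration, 5 h at 37 °C. CCF4 loaded 1 h at RT; 460/530 nm ratio gave %activity and AC50.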

[4] = Stat Signaling Pathway (AID 446; active means well fitted curve in either direction with a large enough effect, not every such curve was filed as active;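 further: ME-180 cervical cancer cells given 40 pM IL-6 alongside compound; SIE-controlled beta-lactamase reporter measured as 460/530 nm FRET emission ratio; on the % scale 0 is the no-effect control and ±100 the full control effect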); settings: ME-180 SIE beta-lactamase reporter, IL-6 stimulated, 5 h; at 7.69 µM (top of the series) unless noted
How it was run: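 FRET read-out (405 nm excitation, 460/530 nm emission) of a beta-lactamase reporter under a STAT-inducible element in ME-180 cervical carcinoma cells. Cells with compound receive 40 pM IL-6 for 5 h. Values are normalised to AC90 stimulation and AC90 JAK-inhibitor controls.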

[5] = target: Glucocorticoid receptor (Homo sapiens) (UniProt P04150); assay: GR-EFC Redistribution (AID 451; calls by dose curve; further: potency means the concentration at half of the fitted maximal effect); settings: CHO-K1 GR-EFC translocation, beta-gal luminescence, 2 h
How it was run: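 CHO-K1 cells expressing nuclear EA and GR-ED fragments of b-gal; compounds titrated up to 46 uM final, 2 h at 37 C. GR nuclear translocation read as complemented b-gal luminescence after 1 h RT detection.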

[6] = target: Mitogen-activated protein kinase 10 (Mus musculus) (UniProt Q61831); assay: JNK3 AlphaScreen Assay (AID 530; active means well fitted curve in either direction with a large enough effect, not every such curve was filed as active;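 further: kinase came from lysate of stimulated human HepG2 cells; signal reports phosphorylation of biotinylated GST-cJun 1-79 at Ser73 with 10 µM ATP; on the % scale 0 is the no-effect control and ±100 the full control effect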); settings: JNK3 lysate, c-Jun phosphorylation; series mostly up to 57.1 µM
How it was run: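 HepG2 lysate (IL-1b/TNFa pre-activated) + biotin-GST-cJun 1-79 + anti-pSer73 cJun; cpd titration, 15 min RT; ATP 10 uM start; Tris pH 7.6, MgCl2, DTT, vanadate; beads in EDTA buffer; AlphaScreen.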

[7] = target: 3',5'-cyclic-AMP phosphodiesterase 4B (Homo sapiens) (UniProt Q07343); assay: qHTS Assay for Inhibitors of PDE-IV (AID 607; active means well fitted activation curve with a large enough effect in the main read-out, with a control signal flat, not every such curve was filed as active; further: potency means the concentration at half of the fitted maximal effect); settings: HEK293 ACTOne CNG channel cells, membrane potential fluorescence; series mostly up to 22.9 µM
How it was run: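 Cell-based read-out of cAMP via a modified cyclic nucleotide-gated channel and membrane potential dye (535/590 nm) in HEK293 cells expressing PDE4 endogenously. Compounds tested up to 22.9 uM final; 100 uM RO 20-1724 reference.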

[8] = target: Cytochrome P450 2C19 (Homo sapiens) (UniProt P33261); assay: qHTS Assay for Inhibitors and Substrates of Cytochrome P450 2C19 (AID 899); settings: recombinant CYP2C19, luciferin-H EGE luminescence; series mostly up to 57.1 µM; further: potency means the concentration at half of the fitted maximal effect; nearly all actives have a fitted effect of over 60% in size
How it was run: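 5 nM human CYP2C19 with 10uM Luciferin-H EGE (at KM) in 50mM KPO4, compound preincubated 10 min at 37C, then NADPH regeneration for 60 min at 37C. Luciferin read by luminescence after detection reagent; normalized to 57uM ketoconazole as full inhibition.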

[9] = target: Dual specificity protein kinase CLK4 (Homo sapiens) (UniProt Q9HAZ1); assay: qHTS Assay for Inhibitors of CDC-like Kinase 4 (Kinase-Glo Assay) (AID 1770); settings: recombinant Clk4, Kinase-Glo ATP depletion luminescence; series mostly up to 66.7 µM; further: nearly all actives have a fitted effect of over 65% in size; further: potency means the concentration at half of the fitted maximal effect
How it was run: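 Clk4 25 nM, RS peptide 100 uM, ATP 1 uM, pH 7.5 Tris, 10 mM MgCl2, 2.5 mM DTT; 4.5 h RT; ATP depletion read by Kinase-Glo luminescence.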

[10] = target: Dual specificity protein kinase CLK4 (Homo sapiens) (UniProt Q9HAZ1); assay: qHTS Assay for Inhibitors of CDC-like Kinase 4 (ADP-Glo Assay) (AID 1771); settings: recombinant CLK4, ADP-Glo luminescence; series mostly up to 80 µM; further: nearly all actives have a fitted effect of over 70% in size; further: potency means the concentration at half of the fitted maximal effect
How it was run: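 25 nM Clk4, 100 uM RS peptide, 1 uM ATP (final); 2 mM MgCl2, 0.5 mM EGTA, 2.5 mM DTT, 0.01% Triton X-100; 1 hr RT. ADP-Glo readout: ATP depletion 45 min, conversion/luciferase 30 min, luminescence.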

[11] = target: Dual specificity protein kinase CLK4 (Homo sapiens) (UniProt Q9HAZ1); assay: qHTS Assay for Inhibitors of CDC-like Kinase 4 (ADP-FP Assay) (AID 1795); settings: Transcreener ADP fluorescence polarization; series mostly up to 50 µM; further: nearly all actives have a fitted effect of over 60% in size; further: potency means the concentration at half of the fitted maximal effect
How it was run: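 Kinase activity was followed as ADP output, converted from fluorescence polarization with a calibration curve. Reactions ran one hour at low ATP (1 uM) with RS peptide substrate.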

[12] = target: Ubiquitin carboxyl-terminal hydrolase 1 (Homo sapiens) (UniProt O94782); assay: Inhibitors of USP1/UAF1: Pilot qHTS (AID 504865); settings: purified USP1/UAF1, Ub-rhodamine cleavage fluorescence; series mostly up to 54.9 µM;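 further: rhodamine fluorescence freed from ubiquitin-rhodamine substrate followed over time; top concentration of the series differs between compounds; on the % scale 0 is the no-effect control and ±100 the full control effect; nearly all actives have a fitted effect of over 35% in size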
How it was run: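 Enzyme-free wells gave the negative control, while test wells held 1nM USP1/UAF1 preincubated with compound for 15 min at room temperature. Ub-Rho at 150nM final started the reaction, and fluorescence at 480/540 nm was recorded kinetically.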

[13] = Primary qHTS for small molecule stabilizers of the endoplasmic reticulum resident proteome: Secreted ER Calcium Modulated Protein (SERCaMP) assay (AID 1508630); settings: SH-SY5Y GLuc-SERCaMP (Gaussia luciferase released on ER calcium loss) secretion, thapsigargin, luminescence; series mostly up to 38.4 µM; further: on the % scale 0 is the no-effect control and ±100 the full control effect
How it was run: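 The SH-SY5Y reporter protocol was run at 3 concentrations up to 38.3 uM (primary) or 11 concentrations (follow-up): 16 h compound, 100 nM thapsigargin for 4 h, then extracellular luciferase luminescence.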

[14] = target: Glucocorticoid receptor (Homo sapiens) (UniProt P04150); assay: GR-GFP Redistribution (AID 450;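 active means compounds whose dose series gives a full or clear partial fitted curve of increased nuclear translocation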; further: potency means the concentration at half of the fitted maximal effect); settings: U2OS GR-GFP nuclear translocation, laser cytometry, 2 h
[15] = target: Cytochrome P450 3A4 (Homo sapiens) (UniProt P08684); assay: qHTS Assay for Inhibitors and Substrates of Cytochrome P450 3A4 (AID 884); settings: recombinant CYP3A4, Luciferin-PPXE luminescence; series mostly up to 57.1 µM; further: potency means the concentration at half of the fitted maximal effect; nearly all actives have a fitted effect of over 50% in size
How it was run: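 Luminescent readout of luciferin produced by CYP3A4 (20 nM) dealkylation of Luciferin-PPXE, 25 uM (its KM). NADPH-driven reaction ran 60 min at RT after 10 min compound preincubation; data scaled to 57 uM ketoconazole as 100% inhibition.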

[16] = target: Cytochrome P450 3A4 (Homo sapiens) (UniProt P08684); assay: qHTS Assay for Activators of Cytochrome P450 3A4 (AID 885); settings: recombinant CYP3A4, Luciferin-PPXE luminescence, 60 min; series mostly up to 57.1 µM; further: nearly all actives have a fitted effect of over 65% in size
How it was run: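 Luminescent readout of luciferin formed from 25 uM Luciferin-PPXE (KM level) by 20 nM CYP3A4 in 200 mM KPO4, with 60 min NADPH-driven reaction at room temperature after 10 min compound exposure. Ketoconazole (57 uM) defined 100% inhibition.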

[17] = qHTS Assay for Identification of Small Molecule Agonists for Hypoxia Response Element Signaling Pathway (AID 914; active means well fitted activation curve with a large enough effect in the signal ratio, with a control signal flat, not every such curve was filed as active; the % refers to the signal ratio; further: potency means the concentration at half of the fitted maximal effect); settings: ME-180 (cervical carcinoma) HRE-bla reporter, beta-lactamase ratio, CoCl2, 17 h; activation: hits give high values
How it was run: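 HRE-bla ME-180 cells, overnight plating in Opti-MEM with 0.5% dialyzed FBS; cpd titration + EC50 CoCl2, 17 h, 37 degrees Celsius; CCF4 2.5 h RT; 460/530 nm ratio; AC50.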

Sequence of Ubiquitin carboxyl-terminal hydrolase 1 (Homo sapiens) (O94782 whole entry, looked up): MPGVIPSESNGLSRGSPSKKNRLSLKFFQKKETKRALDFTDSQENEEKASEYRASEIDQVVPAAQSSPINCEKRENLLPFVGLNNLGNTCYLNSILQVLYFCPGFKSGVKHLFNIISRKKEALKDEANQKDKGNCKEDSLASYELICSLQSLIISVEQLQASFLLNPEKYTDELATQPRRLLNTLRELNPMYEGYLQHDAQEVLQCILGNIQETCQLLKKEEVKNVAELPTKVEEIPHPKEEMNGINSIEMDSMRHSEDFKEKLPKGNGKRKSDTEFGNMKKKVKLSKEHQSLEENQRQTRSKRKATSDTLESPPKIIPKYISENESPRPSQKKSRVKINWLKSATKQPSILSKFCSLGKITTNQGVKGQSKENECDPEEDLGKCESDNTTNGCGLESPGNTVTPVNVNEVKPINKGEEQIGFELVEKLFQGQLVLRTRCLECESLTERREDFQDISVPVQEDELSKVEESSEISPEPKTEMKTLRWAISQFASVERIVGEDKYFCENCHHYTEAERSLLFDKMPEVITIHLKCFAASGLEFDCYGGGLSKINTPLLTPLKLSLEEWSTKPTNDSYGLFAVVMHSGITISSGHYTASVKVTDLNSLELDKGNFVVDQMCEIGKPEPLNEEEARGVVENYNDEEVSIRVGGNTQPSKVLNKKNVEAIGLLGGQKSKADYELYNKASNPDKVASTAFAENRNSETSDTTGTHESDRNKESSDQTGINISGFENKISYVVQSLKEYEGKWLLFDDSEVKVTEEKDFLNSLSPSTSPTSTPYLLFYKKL
Sequence of Cytochrome P450 1A2 (Homo sapiens) (P05177 whole entry, looked up): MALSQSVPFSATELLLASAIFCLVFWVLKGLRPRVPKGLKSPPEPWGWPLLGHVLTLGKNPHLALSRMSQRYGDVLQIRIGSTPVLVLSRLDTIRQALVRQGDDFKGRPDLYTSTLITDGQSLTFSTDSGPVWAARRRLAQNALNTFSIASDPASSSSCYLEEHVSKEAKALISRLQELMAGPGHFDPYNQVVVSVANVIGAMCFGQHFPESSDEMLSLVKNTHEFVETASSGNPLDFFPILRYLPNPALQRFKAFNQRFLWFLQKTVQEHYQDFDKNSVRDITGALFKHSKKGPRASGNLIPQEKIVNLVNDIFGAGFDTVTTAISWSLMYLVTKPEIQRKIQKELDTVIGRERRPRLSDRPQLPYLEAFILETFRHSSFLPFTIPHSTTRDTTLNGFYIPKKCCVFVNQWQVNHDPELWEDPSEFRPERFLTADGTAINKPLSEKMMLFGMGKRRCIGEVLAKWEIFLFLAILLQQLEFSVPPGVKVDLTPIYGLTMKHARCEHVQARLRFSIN
Sequence of Cytochrome P450 2C19 (Homo sapiens) (P33261 whole entry, looked up): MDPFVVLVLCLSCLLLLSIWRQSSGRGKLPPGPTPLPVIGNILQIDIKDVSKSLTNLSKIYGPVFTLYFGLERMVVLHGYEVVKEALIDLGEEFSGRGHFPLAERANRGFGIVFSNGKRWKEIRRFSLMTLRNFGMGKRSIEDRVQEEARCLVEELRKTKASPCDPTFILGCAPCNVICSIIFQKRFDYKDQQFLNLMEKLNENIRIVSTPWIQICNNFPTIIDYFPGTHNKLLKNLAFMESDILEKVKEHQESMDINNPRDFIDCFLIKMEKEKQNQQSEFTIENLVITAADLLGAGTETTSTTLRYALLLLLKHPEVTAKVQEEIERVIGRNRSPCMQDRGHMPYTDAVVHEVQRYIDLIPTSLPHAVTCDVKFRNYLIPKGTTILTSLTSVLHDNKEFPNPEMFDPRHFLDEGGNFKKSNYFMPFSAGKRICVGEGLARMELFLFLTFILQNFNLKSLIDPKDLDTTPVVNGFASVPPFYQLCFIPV
Sequence of Glucocorticoid receptor (Homo sapiens) (P04150 whole entry, looked up, the tested form may be a part): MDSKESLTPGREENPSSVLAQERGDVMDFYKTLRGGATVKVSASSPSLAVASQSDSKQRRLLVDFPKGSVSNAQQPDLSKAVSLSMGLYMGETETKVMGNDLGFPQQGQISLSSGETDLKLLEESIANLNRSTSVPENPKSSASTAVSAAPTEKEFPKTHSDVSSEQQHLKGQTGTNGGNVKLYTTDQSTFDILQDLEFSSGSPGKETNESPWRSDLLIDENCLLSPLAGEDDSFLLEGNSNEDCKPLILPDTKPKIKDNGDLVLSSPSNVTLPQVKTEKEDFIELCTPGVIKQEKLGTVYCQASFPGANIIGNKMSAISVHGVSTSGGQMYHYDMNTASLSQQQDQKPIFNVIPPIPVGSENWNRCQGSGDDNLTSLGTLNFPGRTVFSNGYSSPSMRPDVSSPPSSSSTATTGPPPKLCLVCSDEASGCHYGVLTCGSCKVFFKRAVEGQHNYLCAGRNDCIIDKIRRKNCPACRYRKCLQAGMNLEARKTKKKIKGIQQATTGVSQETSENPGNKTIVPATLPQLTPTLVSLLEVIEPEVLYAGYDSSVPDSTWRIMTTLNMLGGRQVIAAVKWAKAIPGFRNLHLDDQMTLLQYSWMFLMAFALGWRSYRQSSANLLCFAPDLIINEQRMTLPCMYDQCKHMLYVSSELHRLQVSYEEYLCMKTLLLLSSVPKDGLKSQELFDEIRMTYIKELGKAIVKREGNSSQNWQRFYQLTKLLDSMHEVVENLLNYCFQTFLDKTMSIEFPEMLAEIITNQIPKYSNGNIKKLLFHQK
Sequence of Cytochrome P450 3A4 (Homo sapiens) (P08684 whole entry, looked up): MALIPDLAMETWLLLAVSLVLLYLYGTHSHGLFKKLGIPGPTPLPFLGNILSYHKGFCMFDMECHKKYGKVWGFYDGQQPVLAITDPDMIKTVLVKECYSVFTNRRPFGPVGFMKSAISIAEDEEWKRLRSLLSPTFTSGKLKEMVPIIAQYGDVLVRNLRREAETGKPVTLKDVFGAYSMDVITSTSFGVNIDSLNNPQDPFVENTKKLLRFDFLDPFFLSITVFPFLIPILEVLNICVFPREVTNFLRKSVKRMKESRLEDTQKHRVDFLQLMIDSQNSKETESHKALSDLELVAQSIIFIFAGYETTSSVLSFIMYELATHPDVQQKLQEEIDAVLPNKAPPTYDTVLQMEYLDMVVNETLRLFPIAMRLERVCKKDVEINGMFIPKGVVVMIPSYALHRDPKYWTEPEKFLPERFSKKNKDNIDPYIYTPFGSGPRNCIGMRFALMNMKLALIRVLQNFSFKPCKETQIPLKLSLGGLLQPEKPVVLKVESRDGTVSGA
Sequence of 3',5'-cyclic-AMP phosphodiesterase 4B (Homo sapiens) (Q07343 whole entry, looked up): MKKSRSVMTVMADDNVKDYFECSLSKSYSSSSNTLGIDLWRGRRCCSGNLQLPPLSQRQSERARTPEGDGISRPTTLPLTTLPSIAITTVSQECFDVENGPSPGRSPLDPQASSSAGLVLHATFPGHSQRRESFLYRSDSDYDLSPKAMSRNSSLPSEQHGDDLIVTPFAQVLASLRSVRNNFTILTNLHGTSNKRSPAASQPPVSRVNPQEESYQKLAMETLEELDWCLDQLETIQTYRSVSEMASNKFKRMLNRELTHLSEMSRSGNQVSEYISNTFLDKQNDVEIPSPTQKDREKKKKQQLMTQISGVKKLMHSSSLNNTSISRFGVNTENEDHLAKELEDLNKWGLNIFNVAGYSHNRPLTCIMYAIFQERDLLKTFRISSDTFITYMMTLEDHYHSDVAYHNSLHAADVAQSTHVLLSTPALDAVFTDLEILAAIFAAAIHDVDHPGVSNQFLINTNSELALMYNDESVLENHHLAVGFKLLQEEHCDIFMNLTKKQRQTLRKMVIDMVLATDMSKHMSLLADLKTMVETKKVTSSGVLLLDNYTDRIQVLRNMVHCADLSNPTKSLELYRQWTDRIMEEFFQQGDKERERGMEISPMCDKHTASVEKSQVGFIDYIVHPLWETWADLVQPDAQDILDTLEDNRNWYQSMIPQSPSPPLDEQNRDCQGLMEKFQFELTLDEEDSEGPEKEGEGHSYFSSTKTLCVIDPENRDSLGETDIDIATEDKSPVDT
Sequence of Dual specificity protein kinase CLK4 (Homo sapiens) (Q9HAZ1 whole entry, looked up): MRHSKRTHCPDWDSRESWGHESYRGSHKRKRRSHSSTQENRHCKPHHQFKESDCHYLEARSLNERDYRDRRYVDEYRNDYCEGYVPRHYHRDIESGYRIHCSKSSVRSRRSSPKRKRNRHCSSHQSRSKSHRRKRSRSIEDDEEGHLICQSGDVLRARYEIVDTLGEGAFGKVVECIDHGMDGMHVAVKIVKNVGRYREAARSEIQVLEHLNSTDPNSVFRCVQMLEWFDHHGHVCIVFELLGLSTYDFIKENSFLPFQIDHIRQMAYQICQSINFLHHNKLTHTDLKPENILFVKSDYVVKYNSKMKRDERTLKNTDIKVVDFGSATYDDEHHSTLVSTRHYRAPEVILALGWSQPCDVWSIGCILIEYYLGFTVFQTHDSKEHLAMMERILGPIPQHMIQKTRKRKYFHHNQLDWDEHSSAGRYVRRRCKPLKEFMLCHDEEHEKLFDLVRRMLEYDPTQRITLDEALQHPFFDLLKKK
Sequence of Lysosomal acid glucosylceramidase (Homo sapiens) (P04062 whole entry, looked up): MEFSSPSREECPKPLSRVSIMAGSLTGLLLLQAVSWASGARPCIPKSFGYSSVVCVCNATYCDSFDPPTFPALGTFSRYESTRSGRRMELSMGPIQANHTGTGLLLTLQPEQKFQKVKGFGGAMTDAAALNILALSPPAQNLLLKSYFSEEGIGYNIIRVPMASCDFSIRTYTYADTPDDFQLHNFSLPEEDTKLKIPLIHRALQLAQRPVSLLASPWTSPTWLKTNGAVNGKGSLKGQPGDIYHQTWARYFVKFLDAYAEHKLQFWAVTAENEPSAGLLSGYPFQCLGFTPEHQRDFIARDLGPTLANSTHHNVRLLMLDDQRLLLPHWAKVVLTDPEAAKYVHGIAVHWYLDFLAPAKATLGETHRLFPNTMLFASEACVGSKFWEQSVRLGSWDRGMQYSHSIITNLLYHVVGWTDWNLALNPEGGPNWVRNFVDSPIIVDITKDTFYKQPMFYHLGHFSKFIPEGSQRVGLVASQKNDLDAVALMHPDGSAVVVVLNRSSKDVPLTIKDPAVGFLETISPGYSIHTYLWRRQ

c1ccc(Nc2ncnc3ccc(-c4ccoc4)cc23)cc1
inactive: Potency [1] > 11.4 µM | activity change, negative = inhibition [3] 14.5% | activity, negative = inhibition [4] -4.75% | Potency [5] > 46 µM | Potency [6] | Potency [7] | Potency [12] | outcome [13]
active: Potency [2] 1.58 µM | Potency [8] 2 µM | Potency [9] 0.708 µM | Potency [10] 0.631 µM | Potency [11] 0.447 µM

Cc1cccc(CNc2ccnc(-c3cccc(C#N)c3)n2)c1
active: Potency [2] 0.398 µM | Potency [15] 1.26 µM | Potency [8] 2.51 µM | Potency [9] 11.2 µM | Potency [10] 7.94 µM | Potency [11] 11.2 µM
inactive: Potency [1] > 11.4 µM | Potency [14] > 46 µM | Potency [5] > 46 µM | Potency [7] | Potency [16] | Potency [12] | outcome [13]

O=c1cnc2cnc(Nc3ccccc3)nc2n1CCc1ccccc1
active: Potency [2] 3.16 µM | Potency [7] 2.51 µM | Potency [8] 2 µM | Potency [9] 0.199 µM | Potency [10] 0.316 µM | Potency [11] 0.0891 µM
inactive: Potency [1] > 11.4 µM | activity change, negative = inhibition [3] 9.72% | activity, negative = inhibition [4] -12.1% | Potency [14] > 9.22 µM | Potency [5] > 46 µM | Potency [6] | Potency [12] | outcome [13]

Fc1ccc(Nc2ncnc3ccc(-c4ccoc4)cc23)cc1
inactive: Potency [1] > 11.4 µM | activity change, negative = inhibition [3] 10.4% | activity, negative = inhibition [4] -22.9% | Potency [14] > 46 µM | Potency [5] > 46 µM | Potency [6] | Potency [16] | Potency [12] | outcome [13]
active: Potency [2] 1 µM | Potency [9] 0.631 µM | Potency [10] 0.708 µM | Potency [11] 0.355 µM

COc1ccc(-c2nc3cnc(N4CCOCC4)nc3n(CCc3ccccc3)c2=O)cc1
active: Potency [2] 10 µM | activity change, negative = inhibition [3] 119% [activator] | activity, negative = inhibition [4] 92.5% [activator] | Potency [17] 1.26 µM
inactive: Potency [1] > 11.4 µM | Potency [14] > 9.22 µM | Potency [5] > 46 µM | Potency [6] | Potency [7] | Potency [9] | Potency [10] | Potency [11] | Potency [12] | outcome [13]

COc1ccc(-n2c(=O)c(-c3cc(F)cc(F)c3)nc3cnc(N4CCOCC4)nc32)cc1
inactive: Potency [1] > 11.4 µM | Potency [14] > 9.22 µM | Potency [5] > 46 µM | Potency [6] | Potency [7] | Potency [16] | Potency [9] | Potency [10] | Potency [11] | Potency [12] | outcome [13]
active: Potency [2] 15.8 µM | Potency [17] 1.58 µM

Cn1cc(-c2nc3cnc(N4CCNCC4)nc3n(Cc3ccc(F)cc3)c2=O)c2ccccc21
inactive: Potency [1] > 11.4 µM | Potency [14] > 9.22 µM | Potency [5] > 46 µM | Potency [7] | Potency [16] | Potency [9] | Potency [10] | Potency [11] | outcome [13]
active: Potency [2] 20 µM | activity change, negative = inhibition [3] 68.4% [activator] | Potency [8] 7.94 µM
